# POLK inh: inhibitors of human DNA polymerase kappa. Q9UBT6. 0.53% of 400,000 active. Potency, µM (doses to about 107 µM), inactives show top-dose activity, negative = inhibition, most hits filed as inhibitors. AID 588579. purified Pol kappa, fluorescent DNA synthesis assay, 10 min; also: % is scaled to controls: 0 for no effect and ±100 for the full control effect
#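 Pol kappa 10 nM + cpd, 15 min RT; start w/ substrate 50 nM final; fluorescence kinetic read, 0 and 10 min. Neg ctrl: buffer, no enzyme.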
# L3MBTL1 block: L3MBTL1 (human) inhibition; AlphaScreen L3MBTL1–H3K9me1 peptide binding; Potency, µM (highest dose often 57.1 µM), inactives show at the highest dose activity, negative = inhibition, actives largely listed as inhibitors; 0.66% of 230,000 active; AID 485360; also: % is scaled to controls: 0 for no effect and ±100 for the full control effect; nearly all actives have a fitted effect of over 60% in size
#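 L3MBTL1 50 nM + b-AHA-H3(1-15)K9me1 75 nM, 30 min RT; compound added, 30 min RT; streptavidin donor/Ni-chelate acceptor beads 10 ug/mL each final, 30 min RT dark; AlphaScreen read.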
# POLH inh: inhibitors of human DNA polymerase eta; Q9Y253; AID 588591; 1.2% of 390,000 active; recombinant Pol eta, fluorescent DNA replication assay; Potency, µM (top dose mostly 114 µM), inactives show at the highest dose activity change, negative = inhibition, usual class: inhibitors; also: % is scaled to controls: 0 for no effect and ±100 for the full control effect
# Target sequence (Q9Y253 whole entry, looked up): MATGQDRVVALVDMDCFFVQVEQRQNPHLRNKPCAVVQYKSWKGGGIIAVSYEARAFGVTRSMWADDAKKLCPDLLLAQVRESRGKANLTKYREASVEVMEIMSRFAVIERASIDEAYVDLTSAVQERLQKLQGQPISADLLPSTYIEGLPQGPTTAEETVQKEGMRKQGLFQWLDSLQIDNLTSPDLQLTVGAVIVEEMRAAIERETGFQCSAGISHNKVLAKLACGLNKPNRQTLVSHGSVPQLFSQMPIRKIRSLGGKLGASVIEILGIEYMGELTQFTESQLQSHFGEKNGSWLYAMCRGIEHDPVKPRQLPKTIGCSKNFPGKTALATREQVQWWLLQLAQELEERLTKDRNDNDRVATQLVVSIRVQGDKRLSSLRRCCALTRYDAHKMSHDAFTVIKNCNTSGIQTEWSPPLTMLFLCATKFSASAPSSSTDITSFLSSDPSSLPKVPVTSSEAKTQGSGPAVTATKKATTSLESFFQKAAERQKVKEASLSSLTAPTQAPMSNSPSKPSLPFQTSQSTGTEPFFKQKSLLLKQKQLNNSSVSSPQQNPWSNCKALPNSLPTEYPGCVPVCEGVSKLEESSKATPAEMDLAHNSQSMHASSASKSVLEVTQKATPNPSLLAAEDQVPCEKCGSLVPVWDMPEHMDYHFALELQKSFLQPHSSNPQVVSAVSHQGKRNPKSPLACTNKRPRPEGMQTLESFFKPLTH
#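 Pol eta at 10 nM preincubated with compounds 15 min at room temperature; reaction started with fluorescent substrate (50 nM final) and read kinetically at 0 and 10 min.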
# APE1 inh: inhibitors of human APE1 endonuclease; P27695; recombinant APE1, TAMRA/BHQ-2 abasic DNA cleavage fluorescence; Potency, µM (highest dose often 65.8 µM), for the others: top-dose activity change, negative = inhibition, actives largely listed as inhibitors; 0.35% of 350,000 active;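 also: plate controls were vehicle for no effect and reference inhibitor for full effect; nearly all actives have a fitted effect of over 55% in size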
#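 APE1 at 0.75 nM preincubated 15 min at room temperature with compound. Reaction then started with 50 nM double-stranded THF-abasic substrate labelled with TAMRA/BHQ-2, and 525/598 nm fluorescence read kinetically. Activity taken as third-minus-first read difference, normalized to DMSO and NSC13755 controls.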
# Pol beta inh: DNA polymerase beta (human) inhibition; P06746; Pol beta primer extension/strand displacement, fluorescence kinetic; Potency, µM (top dose mostly 114 µM), for inactives: at the top dose activity change, negative = inhibition, actives largely listed as inhibitors; 1.3% of 340,000 active; also: % is scaled to controls: 0 for no effect and ±100 for the full control effect
#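 Curves were derived by four-parameter Hill fits of normalized qHTS data. The kinetic fluorescent primer-extension read was taken at 0 and 10 min after 50 nM substrate, following a 15 min room-temperature preincubation of 10 nM enzyme with compounds.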
# Pol iota inh: inhibitors of human DNA polymerase iota | AID 588590 | Pol iota fluorescent replication assay, 10 min | 1% of 390,000 active | Potency, µM (top dose mostly 115 µM), for the others: at the top dose activity, negative = inhibition, usual class: inhibitors
#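 Fluorescent replication assay read twice, at 0 min and 10 min after adding 50 nM (final) substrate. Enzyme (10 nM) and compounds were first incubated 15 min at room temperature; enzyme-free buffer wells were negative controls.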
# * marks the source's active call; other numbers are inactive results; u = inconclusive; x = no result given; ! = not active in a repeat; [ ] = another dose, or the depositor's remark. Sampled rows, rich in hits. Any-hit rate of the full collection: about 2.5%. Calls follow the shape of the dose curve; as a rule, active = well fitted curve in the direction sought with a large enough effect; inconclusive = small, poorly fitted or top-dose-only effect, or another doubt; inactive = no such curve, though single readings can be large; an effect the other way counts as inactive or inconclusive. Potency is read from the fitted curve at half-maximal effect.
SMILES,POLK inh,L3MBTL1 block,POLH inh,APE1 inh,Pol beta inh,Pol iota inh
O=C1C=CC(=O)C(Cl)=C1,16µM*,x,x,28µM*,x,x
O=C1NC(=O)C(=Cc2ccc(-c3ccc(F)cc3O)o2)C(=O)N1,-9%,u,71µM*,31%,-2%,u
CCOP(=O)(C1=C(O)C(=O)C(C(C)(C)C)=CC1=O)c1ccccc1 (configuration not stated),-8%,x,-5%,-3%,-11%,32µM*
CN1CCC(N(C)c2ncnc3ccc(Br)cc23)CC1,-5%,-9%,-4%,-3%,u,27%
CCOC(=O)CCCc1cc[c]([Sb](=[O])([OH])[OH])cc1,0.71µM*,x,x,x,x,1µM*
O=[N+]([O-])/N=C1\NCCN1Cc1ccc(Cl)nc1,x,x,x,-2%,x,x
O=C(Nc1ccc(Br)cc1C(=O)O)c1ccc2c(c1)C(=O)N(Cc1ccccc1)C2=O,-7%,x,28µM*,18%,15%,72%
N=C(N)c1ccc(-c2ccc(-c3ccc(C(=N)N)cc3)o2)cc1,13µM*,x,x,x,x,10µM*
O=C(Cc1ccccc1)N1CCN(Cc2ccccc2Cl)CC1,-19%,x,-6%,45%,-7%,-11%
COc1ccc(OC)c(N2C(=O)/C(=C/c3ccco3)C(=O)NC2=S)c1,3.5µM*,x,0.71µM*,0.095µM*,u,u
CCOCCCNC(=O)c1c[nH]c2ccc(S(=O)(=O)N(C)c3ccc(Cl)cc3F)cc2c1=O,-4%[60.1 µM],x,-13%,x,u,-29%
Cc1ccc2nc(N3CCN(C)CC3)[nH]c2c1,-19%,-3%,-1%,0%,-1%,-10%
CCOc1ccc(NC(=S)N2CCC(NC(=O)c3ccccc3C)CC2)cc1,3%,x,-9%,11%,2%,31%
Cc1cc(N2CCOCC2)ccc1/C=C1\C(=O)NC(=O)N(c2ccccc2)C1=O,-5%,0%,-7%,-3%,-18%,-20%
CN(C)[C@@H]1C(=O)C(C(N)=O)=C(O)[C@]2(O)C(=O)C3=C(O)c4c(O)ccc(Cl)c4[C@](C)(O)[C@H]3C[C@@H]12,-7%[12 µM],x,x,x,x,x
Cc1oc2ccc(O)c(CN3CCCCCC3)c2c1C(=O)Nc1cccc(Cl)c1C,-14%,x,u,x,-9%,-4%
O=C1NC(=S)NC(=O)C1=Cc1ccc(OCC(=O)N2CCCC2)cc1,-34%,x,u,12%,50µM*,u
O=C1NC(=O)C(Sc2ccccc2[N+](=O)[O-])C(=O)N1,-13%,x,-21%,39%,-20%,10µM*
COc1cc(/C=C2\C(=O)NC(=O)N(c3ccccc3)C2=O)cc(OC)c1O,0%,x,3%,10%,2%,25µM*
COc1ccc(Nc2c(-c3cc(Br)ccc3O)nc3ncccn23)cc1OC,3%,x,u,x,2%,-6%
ClC(Cl)(Cl)C(Cl)(Cl)Cl,x,x,x,4%,x,x
COc1cc(/C=C2\C(=O)NC(=O)N(c3ccccc3)C2=O)c([N+](=O)[O-])cc1OC,-7%,17%,-23%,-4%,13%,136%
COc1ccc(CCn2c(NN=C3CCCCC3)nc3c2c(=O)[nH]c(=O)n3C)cc1,-18%,x,u,-3%,-23%,18µM*
Nc1ccccc1C(=O)OC1CSC1,-2%,3%[11.4 µM],u,0%,56µM*,9%
CC1CC2OC2/C=C\C=C/C(=O)Cc2c(Cl)c(O)cc(O)c2C(=O)O1 (configuration not stated),u,x,x,0%,x,x
SMILES,POLK inh,L3MBTL1 block,POLH inh,APE1 inh,Pol beta inh,Pol iota inh
CCCCNC(=O)/C(C#N)=c1\s/c(=C\c2ccccc2OC(F)F)c(=O)n1CCCOC,-2%,4%,-8%,1%,34%,32%
CN1/C(=C\C=C\C2=[N+](C)c3ccc4ccccc4c3C2(C)C)C(C)(C)c2ccccc21,x,16µM*,x,28µM*,79µM*,x
COc1ccc(Cc2nccc3cc(OC)c(OC)cc23)cc1OC,-14%[60.1 µM],-18%,u,u,-11%,9%
CC(C)C[C@H]1C(=O)N2CCC[C@H]2[C@]2(O)O[C@](NC(=O)[C@@H]3C=C4c5cccc6[nH]cc(c56)C[C@H]4N(C)C3)(C(C)C)C(=O)N12,-25%,-23%,-5%,12%,x,11µM*
[Hg+][c]1ccccc1,2%[19.4 µM],x,x,x,x,14µM*
O=NN(CCO)CCO,x,x,x,13%,x,x
C=CCBr,x,x,x,3%,x,x
Cc1ccc(-c2nc(N(C)C3CCN(C)CC3)c3ccccc3n2)cc1,-8%,x,1%,-2%,28µM*,u
CC1(C)OC(c2ccccc2)=C/C(=C/C=C2C(=O)NC(=O)NC2=O)O1,-32%,x,u,-4%,14µM*,u
CCN1C(=O)/C(=C\c2ccc([N+](=O)[O-])s2)C(=O)NC1=S,x,x,x,u,4.5µM*,x
Cc1cc(O)c2c(c1)C(=O)c1cc(O)cc(O)c1C2=O,u,x,u,u,11µM*,u
C[C@@H]1O[C@@H](O[C@@H]2C=C3CC[C@@H]4[C@H](CC[C@]5(C)[C@@H](c6ccc(=O)oc6)CC[C@]45O)[C@@]3(C)CC2)[C@H](O)[C@H](O)[C@H]1O,x,x,x,29%[21 µM],x,x
CNC(C)C#Cc1ccc2oc3cc(C)c(C)cc3c(=O)c2c1 (configuration not stated),19%,x,-16%,x,x,8.9µM*
O=[N+]([O-])c1ccc(N(CCO)CCO)c2c1no[n+]2[O-],x,x,28µM*,x,x,x
CCOC(=O)c1ccc(N=Cc2c(O)n(-c3ccccc3F)c(=S)[nH]c2=O)cc1,-17%,3%,-28%,10%,30%,u
CCCCC/C=C\C/C=C\C/C=C\C/C=C\CCCC(=O)N(Cc1ccc(O)c(Cl)c1)Cc1ccc(O)c(Cl)c1,u,x,x,4%,x,x
[Cd+2].[Cl-].[Cl-],x,x,x,0.79µM*,x,x
Cc1ccc2c(c1)N(N=O)CCC2,-2%,7%,89µM*,15%,3%,27%
CCOP(=O)(OCC)C(O)c1ccccc1 (configuration not stated),-7%,7%,-5%,-3%,u,12%
ClCC(Cl)Cl,x,x,x,0%,x,x
CCOC(=O)c1ccccc1N,1%,3%,-6%,23%,x,9%
N#C/C(=C\c1ccc(O)c(O)c1)C(=O)NCCCNC(=O)/C(C#N)=C/c1ccc(O)c(O)c1,0.3µM*,x,0.11µM*,0.63µM*,0.13µM*,0.11µM*
CC1(C)C[C@H]2C=C(C=O)[C@]3(C=O)C[C@]3(C)[C@H]2C1,u,-12%,-10%,-6%,20µM*,45µM*
O=C(Nc1ccc2nc(SCC(=O)N3CCCc4ccccc43)sc2c1)c1cccc(F)c1,-24%,x,-1%,x,u,-4%
O=C(CN1C(=O)CN=C(c2ccccc2)c2ccccc21)NCc1ccco1,u,20µM*,u,2%,1%,-7%
